Experimental data reported in the supplement of paper PMC11732987, “Enantioselective OTUD7B fragment discovery through chemoproteomics screening and high-throughput optimisation” (Communications Chemistry, 2025).

What was measured:
Assay in all cases: log2 ratio of Biotin-Ahx-Ub-VS probe labelling (fragment/DMSO); higher = less target engagement (more negative = stronger competition), active = hit call of the paper (q ≤ 0.05, log2 ratio ≤ -1)
Conditions in all cases: compound concentration: 200 uM; treatment time: 3 h
USP34 = USP34 (UniProt Q70CQ2)
Procedure, shortened: (§1)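 HEK293T lysate (495 µg per sample, in Tris/CHAPS/IGEPAL buffer with protease inhibitors) was treated in triplicate with fragment at 200 µM or with DMSO for 3 h. It was then treated with Biotin-Ahx-Ub-VS (0.5 µM final) for 1 h. Labelled DUBs were NeutrAvidin-enriched, digested with LysC and trypsin, and run by diaPASEF LC-MS/MS. Spectronaut label-free quantities were global-median-normalised. Values are average log2 ratios fragment/DMSO by unpaired t-test, using proteins with ≥2 unique peptides.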

USP36 = target: T1, USP36 (UniProt Q9P275)
T1 sequence (whole entry): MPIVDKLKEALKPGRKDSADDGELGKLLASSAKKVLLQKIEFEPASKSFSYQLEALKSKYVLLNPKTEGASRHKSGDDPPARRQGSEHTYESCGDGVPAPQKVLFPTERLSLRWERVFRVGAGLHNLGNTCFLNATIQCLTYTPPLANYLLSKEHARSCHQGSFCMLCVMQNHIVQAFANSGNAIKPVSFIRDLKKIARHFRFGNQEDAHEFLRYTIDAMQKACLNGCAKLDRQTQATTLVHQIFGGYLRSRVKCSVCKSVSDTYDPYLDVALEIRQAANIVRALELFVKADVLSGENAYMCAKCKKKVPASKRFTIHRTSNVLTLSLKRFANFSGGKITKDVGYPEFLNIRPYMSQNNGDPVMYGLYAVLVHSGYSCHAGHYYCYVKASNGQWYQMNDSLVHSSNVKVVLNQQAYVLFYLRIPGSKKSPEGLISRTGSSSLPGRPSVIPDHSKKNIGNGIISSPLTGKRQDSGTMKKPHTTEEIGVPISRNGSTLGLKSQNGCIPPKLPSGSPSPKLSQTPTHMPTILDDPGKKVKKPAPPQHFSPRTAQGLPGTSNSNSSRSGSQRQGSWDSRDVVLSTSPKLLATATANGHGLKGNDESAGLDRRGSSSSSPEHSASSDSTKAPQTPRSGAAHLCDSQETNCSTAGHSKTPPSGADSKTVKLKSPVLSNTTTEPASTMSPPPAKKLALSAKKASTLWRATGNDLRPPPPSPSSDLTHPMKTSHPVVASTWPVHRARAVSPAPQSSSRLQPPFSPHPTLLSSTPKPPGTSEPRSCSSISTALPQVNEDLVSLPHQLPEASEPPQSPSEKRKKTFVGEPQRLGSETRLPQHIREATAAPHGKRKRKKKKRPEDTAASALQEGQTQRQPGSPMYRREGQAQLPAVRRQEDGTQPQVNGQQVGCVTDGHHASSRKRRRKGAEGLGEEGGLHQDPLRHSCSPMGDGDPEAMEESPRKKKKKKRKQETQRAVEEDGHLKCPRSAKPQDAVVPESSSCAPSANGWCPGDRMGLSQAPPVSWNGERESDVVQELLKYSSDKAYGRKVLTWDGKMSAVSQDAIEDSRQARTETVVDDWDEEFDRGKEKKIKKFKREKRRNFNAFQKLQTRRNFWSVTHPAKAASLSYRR
Procedure, shortened: as §1

USP38 = target: T2, USP38 (UniProt Q8NB14)
T2 sequence (whole entry): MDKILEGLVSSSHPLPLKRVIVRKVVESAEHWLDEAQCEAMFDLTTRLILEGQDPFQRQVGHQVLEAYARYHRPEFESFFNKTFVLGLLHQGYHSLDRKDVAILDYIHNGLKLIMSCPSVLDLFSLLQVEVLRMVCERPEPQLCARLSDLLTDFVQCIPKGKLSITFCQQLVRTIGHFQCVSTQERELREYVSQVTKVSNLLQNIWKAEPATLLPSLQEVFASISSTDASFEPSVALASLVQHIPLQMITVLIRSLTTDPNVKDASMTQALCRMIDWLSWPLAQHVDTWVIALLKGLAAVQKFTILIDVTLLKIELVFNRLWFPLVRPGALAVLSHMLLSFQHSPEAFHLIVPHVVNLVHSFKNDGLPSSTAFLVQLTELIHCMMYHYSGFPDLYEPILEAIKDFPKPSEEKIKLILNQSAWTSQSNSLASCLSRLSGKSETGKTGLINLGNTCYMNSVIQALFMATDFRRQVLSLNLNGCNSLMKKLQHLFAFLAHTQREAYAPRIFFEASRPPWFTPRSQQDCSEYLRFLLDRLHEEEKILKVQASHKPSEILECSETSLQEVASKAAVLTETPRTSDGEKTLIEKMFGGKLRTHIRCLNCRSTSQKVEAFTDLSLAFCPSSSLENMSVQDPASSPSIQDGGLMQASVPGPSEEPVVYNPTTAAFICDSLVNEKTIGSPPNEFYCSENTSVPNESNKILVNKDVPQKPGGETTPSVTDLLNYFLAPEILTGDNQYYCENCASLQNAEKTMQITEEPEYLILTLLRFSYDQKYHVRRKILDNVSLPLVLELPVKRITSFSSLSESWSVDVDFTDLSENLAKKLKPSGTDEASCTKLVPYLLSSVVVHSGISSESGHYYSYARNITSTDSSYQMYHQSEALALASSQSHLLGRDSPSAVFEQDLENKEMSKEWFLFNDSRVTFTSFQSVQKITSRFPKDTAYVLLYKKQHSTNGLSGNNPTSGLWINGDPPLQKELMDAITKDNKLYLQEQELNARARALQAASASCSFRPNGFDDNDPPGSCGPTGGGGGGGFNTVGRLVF
Procedure, shortened: as §1

USP39 = target: T3, USP39 (UniProt Q53GS9)
T3 sequence (whole entry): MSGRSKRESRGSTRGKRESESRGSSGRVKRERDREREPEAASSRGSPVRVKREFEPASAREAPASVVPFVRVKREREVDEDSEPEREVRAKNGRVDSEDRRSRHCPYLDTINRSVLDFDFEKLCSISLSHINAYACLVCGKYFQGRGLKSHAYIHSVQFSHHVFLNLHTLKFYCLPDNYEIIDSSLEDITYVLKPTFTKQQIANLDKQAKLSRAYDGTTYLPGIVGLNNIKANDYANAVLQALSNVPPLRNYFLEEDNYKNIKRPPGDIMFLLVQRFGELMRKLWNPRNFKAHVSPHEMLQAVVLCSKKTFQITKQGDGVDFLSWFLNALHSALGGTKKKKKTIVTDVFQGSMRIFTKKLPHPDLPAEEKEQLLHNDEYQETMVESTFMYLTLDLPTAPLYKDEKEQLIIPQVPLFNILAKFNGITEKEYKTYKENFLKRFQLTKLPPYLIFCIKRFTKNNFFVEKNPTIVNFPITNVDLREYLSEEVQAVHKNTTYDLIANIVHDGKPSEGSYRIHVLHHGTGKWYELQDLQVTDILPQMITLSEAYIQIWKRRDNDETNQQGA
Procedure, shortened: as §1

USP4 = target: T4, USP4 (UniProt Q13107)
T4 sequence (whole entry): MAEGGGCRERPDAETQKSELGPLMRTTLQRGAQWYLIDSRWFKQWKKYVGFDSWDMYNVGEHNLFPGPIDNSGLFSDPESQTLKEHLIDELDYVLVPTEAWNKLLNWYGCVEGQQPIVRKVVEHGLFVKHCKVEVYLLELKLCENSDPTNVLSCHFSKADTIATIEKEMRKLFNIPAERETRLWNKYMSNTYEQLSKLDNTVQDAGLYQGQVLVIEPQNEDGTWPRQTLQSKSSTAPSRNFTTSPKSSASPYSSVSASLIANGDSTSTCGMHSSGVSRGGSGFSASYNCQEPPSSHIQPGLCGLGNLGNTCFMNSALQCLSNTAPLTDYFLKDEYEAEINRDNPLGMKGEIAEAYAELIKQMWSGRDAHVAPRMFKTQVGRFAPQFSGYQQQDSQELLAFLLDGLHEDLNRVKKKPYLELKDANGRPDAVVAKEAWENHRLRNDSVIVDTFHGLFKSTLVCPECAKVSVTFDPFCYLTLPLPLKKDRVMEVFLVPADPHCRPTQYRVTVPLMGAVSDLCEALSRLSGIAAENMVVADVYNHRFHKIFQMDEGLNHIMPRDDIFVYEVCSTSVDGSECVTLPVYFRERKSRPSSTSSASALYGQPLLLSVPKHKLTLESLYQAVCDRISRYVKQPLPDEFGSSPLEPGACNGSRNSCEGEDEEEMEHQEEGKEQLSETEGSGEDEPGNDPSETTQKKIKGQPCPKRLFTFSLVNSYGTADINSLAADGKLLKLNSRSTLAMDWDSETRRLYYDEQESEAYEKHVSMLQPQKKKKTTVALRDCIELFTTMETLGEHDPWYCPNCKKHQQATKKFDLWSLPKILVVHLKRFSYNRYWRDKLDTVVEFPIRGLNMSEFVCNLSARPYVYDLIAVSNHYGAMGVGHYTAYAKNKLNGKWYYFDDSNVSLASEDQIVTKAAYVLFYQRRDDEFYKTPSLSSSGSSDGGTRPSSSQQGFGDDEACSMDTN
Procedure, shortened: as §1

Measured: log2 ratio of Biotin-Ahx-Ub-VS probe labelling

Chain of USP34 (Q70CQ2 whole entry, the tested form may be a part): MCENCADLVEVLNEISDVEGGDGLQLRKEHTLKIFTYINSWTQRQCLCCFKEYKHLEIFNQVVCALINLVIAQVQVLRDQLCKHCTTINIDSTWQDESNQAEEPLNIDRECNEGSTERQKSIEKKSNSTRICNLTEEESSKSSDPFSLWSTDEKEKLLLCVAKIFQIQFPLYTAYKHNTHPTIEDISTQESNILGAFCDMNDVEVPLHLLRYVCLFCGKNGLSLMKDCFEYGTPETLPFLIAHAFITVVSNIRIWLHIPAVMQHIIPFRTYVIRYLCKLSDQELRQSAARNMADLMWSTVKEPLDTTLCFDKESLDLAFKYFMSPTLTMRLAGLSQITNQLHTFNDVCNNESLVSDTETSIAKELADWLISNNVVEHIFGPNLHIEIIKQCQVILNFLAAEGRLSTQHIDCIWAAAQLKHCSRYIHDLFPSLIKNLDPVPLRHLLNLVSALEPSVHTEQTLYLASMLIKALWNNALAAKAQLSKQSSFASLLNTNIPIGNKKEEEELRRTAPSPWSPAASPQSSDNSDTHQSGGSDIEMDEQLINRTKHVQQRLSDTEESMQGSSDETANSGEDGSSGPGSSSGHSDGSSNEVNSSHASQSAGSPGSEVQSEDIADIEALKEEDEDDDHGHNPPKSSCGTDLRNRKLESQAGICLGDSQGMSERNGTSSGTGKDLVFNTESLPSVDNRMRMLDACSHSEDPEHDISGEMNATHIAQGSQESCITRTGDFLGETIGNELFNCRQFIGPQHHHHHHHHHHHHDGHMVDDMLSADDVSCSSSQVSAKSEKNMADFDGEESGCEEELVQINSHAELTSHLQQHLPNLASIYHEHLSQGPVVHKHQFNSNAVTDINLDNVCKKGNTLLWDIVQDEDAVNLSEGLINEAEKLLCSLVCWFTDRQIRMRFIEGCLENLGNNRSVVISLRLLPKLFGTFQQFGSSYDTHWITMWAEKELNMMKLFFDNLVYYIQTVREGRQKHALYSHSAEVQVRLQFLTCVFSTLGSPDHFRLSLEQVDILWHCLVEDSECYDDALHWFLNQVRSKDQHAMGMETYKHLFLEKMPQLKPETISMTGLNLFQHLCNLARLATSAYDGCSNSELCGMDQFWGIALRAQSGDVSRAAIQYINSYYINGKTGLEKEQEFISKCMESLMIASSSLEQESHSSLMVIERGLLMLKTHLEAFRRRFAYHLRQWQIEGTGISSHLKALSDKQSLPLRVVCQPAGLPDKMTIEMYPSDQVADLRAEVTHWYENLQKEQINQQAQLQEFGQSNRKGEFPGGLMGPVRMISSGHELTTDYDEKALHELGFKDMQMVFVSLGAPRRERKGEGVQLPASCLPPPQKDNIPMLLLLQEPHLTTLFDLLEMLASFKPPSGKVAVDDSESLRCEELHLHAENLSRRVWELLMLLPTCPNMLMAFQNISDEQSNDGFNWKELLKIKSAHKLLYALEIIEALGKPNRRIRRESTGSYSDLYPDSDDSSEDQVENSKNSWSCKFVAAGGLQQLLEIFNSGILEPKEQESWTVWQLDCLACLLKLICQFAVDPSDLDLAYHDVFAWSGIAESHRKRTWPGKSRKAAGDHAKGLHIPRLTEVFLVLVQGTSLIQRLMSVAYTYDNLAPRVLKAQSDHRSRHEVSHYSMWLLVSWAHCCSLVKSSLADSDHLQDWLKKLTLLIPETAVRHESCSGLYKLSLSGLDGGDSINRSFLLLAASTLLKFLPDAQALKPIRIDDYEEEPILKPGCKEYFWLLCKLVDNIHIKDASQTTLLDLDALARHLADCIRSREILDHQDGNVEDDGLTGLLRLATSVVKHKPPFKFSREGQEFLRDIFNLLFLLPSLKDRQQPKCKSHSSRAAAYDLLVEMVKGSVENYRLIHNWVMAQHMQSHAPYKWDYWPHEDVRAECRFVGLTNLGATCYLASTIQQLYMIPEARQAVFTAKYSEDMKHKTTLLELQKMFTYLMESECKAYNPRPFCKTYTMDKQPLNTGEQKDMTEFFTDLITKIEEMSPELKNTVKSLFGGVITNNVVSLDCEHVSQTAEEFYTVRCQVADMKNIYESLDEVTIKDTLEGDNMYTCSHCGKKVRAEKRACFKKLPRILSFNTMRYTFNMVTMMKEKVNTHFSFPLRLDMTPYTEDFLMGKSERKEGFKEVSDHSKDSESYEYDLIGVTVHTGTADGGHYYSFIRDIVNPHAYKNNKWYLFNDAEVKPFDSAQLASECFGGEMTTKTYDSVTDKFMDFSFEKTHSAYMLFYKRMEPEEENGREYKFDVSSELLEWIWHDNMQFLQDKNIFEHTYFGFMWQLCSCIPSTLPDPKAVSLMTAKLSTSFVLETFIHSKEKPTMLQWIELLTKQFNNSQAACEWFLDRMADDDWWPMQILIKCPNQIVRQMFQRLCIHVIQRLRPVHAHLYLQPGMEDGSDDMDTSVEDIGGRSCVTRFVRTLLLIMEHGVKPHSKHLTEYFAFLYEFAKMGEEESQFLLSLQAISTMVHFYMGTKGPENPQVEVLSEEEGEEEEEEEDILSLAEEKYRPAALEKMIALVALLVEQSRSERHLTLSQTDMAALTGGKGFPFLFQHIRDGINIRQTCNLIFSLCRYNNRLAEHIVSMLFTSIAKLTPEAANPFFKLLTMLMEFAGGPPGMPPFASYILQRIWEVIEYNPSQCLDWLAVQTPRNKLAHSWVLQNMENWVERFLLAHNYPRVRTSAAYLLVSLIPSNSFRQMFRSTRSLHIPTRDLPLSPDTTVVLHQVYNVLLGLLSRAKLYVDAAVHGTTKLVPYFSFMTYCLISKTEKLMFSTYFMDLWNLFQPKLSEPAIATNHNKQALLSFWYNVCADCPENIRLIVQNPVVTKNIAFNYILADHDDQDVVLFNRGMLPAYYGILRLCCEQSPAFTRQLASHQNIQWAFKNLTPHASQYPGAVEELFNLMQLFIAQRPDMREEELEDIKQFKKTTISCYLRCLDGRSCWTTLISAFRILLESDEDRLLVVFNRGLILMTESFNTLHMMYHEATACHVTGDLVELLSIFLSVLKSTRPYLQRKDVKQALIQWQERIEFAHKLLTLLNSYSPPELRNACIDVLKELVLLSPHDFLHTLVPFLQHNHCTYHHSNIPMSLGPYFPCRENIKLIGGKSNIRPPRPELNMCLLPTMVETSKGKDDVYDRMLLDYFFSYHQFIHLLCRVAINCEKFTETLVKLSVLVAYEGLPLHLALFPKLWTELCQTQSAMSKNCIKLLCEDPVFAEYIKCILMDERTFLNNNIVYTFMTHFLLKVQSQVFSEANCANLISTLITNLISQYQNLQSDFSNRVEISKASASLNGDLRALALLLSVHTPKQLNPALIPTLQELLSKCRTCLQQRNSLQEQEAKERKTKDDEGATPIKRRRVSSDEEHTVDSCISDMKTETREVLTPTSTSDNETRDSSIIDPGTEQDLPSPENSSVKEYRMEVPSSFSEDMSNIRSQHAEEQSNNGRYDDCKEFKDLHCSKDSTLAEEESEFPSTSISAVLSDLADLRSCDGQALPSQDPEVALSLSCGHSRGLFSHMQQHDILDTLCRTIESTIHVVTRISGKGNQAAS

O=C(CCl)N1CCC2(CCC(O)CC2)CC1
inactive: USP34 -0.363 | USP36 -0.0873 | USP38 0.139 | USP39 0.333 | USP4 0.123
